# Measured values from PubChem BioAssay (NCI).
# Compounds without any hit were thinned out: in the full panel of roughly 83,000, 20% have a hit.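 The test compound was applied at a single concentration to cells in 96-well plates for 48 hours, and percent growth was recorded.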 Values without a mark were called inactive. Calls of active or inactive are those of the source. How the source made its calls: active means growth percent below 10; inactive means the rest.
# What was measured:
# Assay in all cases: NCI-60 one-dose screen, 48 h (100 = growth as untreated, 0 = no growth, -100 = all killed)
# Conditions in all cases: 10 µM unless noted
# NCI-H23 lung = tested on: NCI-H23 lung
# NCI-H226 lung = tested on: NCI-H226 lung
# NCI-H322M lung = tested on: NCI-H322M lung
# HOP-62 NSCLC = tested on: HOP-62 NSCLC
# NCI-H460 lung = tested on: NCI-H460 lung
# HOP-92 NSCLC = tested on: HOP-92 NSCLC
# NCI-H522 lung = tested on: NCI-H522 lung
# A549/ATCC NSCLC = tested on: A549/ATCC NSCLC
# 786-0 renal = tested on: 786-0 renal
# COLO 205 colon = tested on: COLO 205 colon
# DU-145 prostate = tested on: DU-145 prostate
# K-562 leukemia = tested on: K-562 leukemia
# MALME-3M melanoma = tested on: MALME-3M melanoma
# MDA-MB-231 breast = tested on: MDA-MB-231 breast
# RXF 393 renal = tested on: RXF 393 renal
# SF-268 CNS = tested on: SF-268 CNS
# SF-295 CNS = tested on: SF-295 CNS
# SF-539 CNS = tested on: SF-539 CNS
# UACC-257 melanoma = tested on: UACC-257 melanoma
# M14 melanoma = tested on: M14 melanoma
Structure (SMILES),growth (NCI-H23 lung),growth (NCI-H226 lung),growth (NCI-H322M lung),growth (HOP-62 NSCLC),growth (NCI-H460 lung),growth (HOP-92 NSCLC),growth (NCI-H522 lung),growth (A549/ATCC NSCLC),growth (786-0 renal),growth (COLO 205 colon),growth (DU-145 prostate),growth (K-562 leukemia),growth (MALME-3M melanoma),growth (MDA-MB-231 breast),growth (RXF 393 renal),growth (SF-268 CNS),growth (SF-295 CNS),growth (SF-539 CNS),growth (UACC-257 melanoma),growth (M14 melanoma)
c1ccc2c3c([nH]c2c1)C(c1ccc(C2NCCc4c2[nH]c2ccccc42)cc1)NCC3 (stereo not given),72.4%,77.1%,-1.54% (active),-70.3% (active),-71.6% (active),20.8%,-72.4% (active),-85.1% (active),-68.1% (active),-81.5% (active),-35.1% (active),-57.6% (active),-50.3% (active),-56.2% (active),33.9%,-29.2% (active),-72.2% (active),-15.5% (active),-41.7% (active),-84.9% (active)
CN(C)CCCn1c2c(c3cc(-c4cccc(S(N)(=O)=O)c4)ccc3c1=O)C(=O)c1ccccc1-2,57.4%,77.8%,77.3%,53.1%,14.1%,104%,44.9%,64.7%,30.6%,59.1%,67.9%,33.1%,67.1%,94.4%,85.1%,51.6%,50.6%,80.9%,97.4%,62.7%
Cc1ccc(C(=O)O)o1,100%,104%,105%,109%,108%,89.9%,87%,93.1%,97.1%,107%,107%,103%,104%,111%,118%,98.1%,99.8%,99.5%,103%,101%
C=C1C(=O)O[C@H]2[C@H]1CC/C(COC(=O)c1cc3ccccc3o1)=C\CC[C@@]1(C)O[C@@H]21,32.8%,45.6%,78.1%,42.7%,42.2%,-52.7% (active),-58.2% (active),51.4%,-19.1% (active),-65.6% (active),-24.2% (active),-2.5% (active),-70.3% (active),-38.8% (active),-83.4% (active),4.87% (active),74.8%,-40.7% (active),40.5%,-53.9% (active)
CCCCc1n(Cc2ccc3ccccc3c2)c2ccccc2[n+]1Cc1ccc2ccccc2c1,-83.9% (active),-72.7% (active),-82.3% (active),-76.8% (active),-81.1% (active),-70.7% (active),-77.2% (active),-72.3% (active),-80.1% (active),-66.9% (active),-93.1% (active),-73.2% (active),-86.2% (active),-88.2% (active),-92.6% (active),-80.5% (active),-87.8% (active),-94.3% (active),-58.1% (active),-81.4% (active)
N#CC1(C#N)C2=C(CCCC2)NC(c2c(F)cccc2Cl)C1(C#N)C#N (stereo not given),82%,92.1%,91.1%,72.1%,95.1%,42.9%,-14.1% (active),92.6%,88.7%,91.4%,89.7%,25.8%,74.7%,87.5%,78.2%,89.9%,81.3%,50.1%,75.2%,49.5%
[2H]c1cc2c(c([2H])c1F)/C(=C/c1[nH]c(C)c(C(=O)NCCN(CC)CC)c1C)C(=O)N2,43.5%,40.5%,47.7%,28.9%,47.5%,26.6%,62.4%,56.5%,32.5%,38.3%,34.6%,55.3%,10.8%,67.7%,25%,57.7%,85.1%,45.3%,69.2%,20.6%
Cc1c(Cl)cccc1NC(=O)c1sc2nc3c(cc2c1N)CN(Cc1ccccc1)CC3,66.1%,72.3%,73.1%,38.4%,22%,51.8%,0.814% (active),58.6%,42.9%,51.5%,30.5%,10%,49.5%,86.3%,68.8%,42.3%,21.8%,39.3%,63.6%,26.8%
